Experimental data taken from PubChem BioAssay AID624330 (Southern Research Specialized Biocontainment Screening …, 2012).
Screen size: about 340,000 compounds; about 2,100 (0.62%) were called active.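 Rule for the calls: active = first-screen hits whose inhibition reached a set limit at any dose in the follow-up dose series; inconclusive = inhibition above the set first-screen limit but never retested; inactive = the rest.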 Not all results are given here. Entries with a potency or affinity are not part of this list.

The compounds below were run against Rac GTPase-activating protein 1 (Homo sapiens) (UniProt Q9H0H5) (assay: blockers of MgcRacGAP-driven Rac1 GTP hydrolysis – biochemical, ADP Hunter fluorescence, primary and confirmatory, confirmation (AID 624330;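 note: fluorescence reports GDP produced by GAP-driven GTP hydrolysis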)). Conditions: MgcRacGAP-stimulated Rac1 GTP hydrolysis, at 30 µM, stronger effect = higher value, GST-tagged Rac1 F28L mutant substrate.
Sequence of Rac GTPase-activating protein 1 (Homo sapiens) (Q9H0H5 whole entry, looked up): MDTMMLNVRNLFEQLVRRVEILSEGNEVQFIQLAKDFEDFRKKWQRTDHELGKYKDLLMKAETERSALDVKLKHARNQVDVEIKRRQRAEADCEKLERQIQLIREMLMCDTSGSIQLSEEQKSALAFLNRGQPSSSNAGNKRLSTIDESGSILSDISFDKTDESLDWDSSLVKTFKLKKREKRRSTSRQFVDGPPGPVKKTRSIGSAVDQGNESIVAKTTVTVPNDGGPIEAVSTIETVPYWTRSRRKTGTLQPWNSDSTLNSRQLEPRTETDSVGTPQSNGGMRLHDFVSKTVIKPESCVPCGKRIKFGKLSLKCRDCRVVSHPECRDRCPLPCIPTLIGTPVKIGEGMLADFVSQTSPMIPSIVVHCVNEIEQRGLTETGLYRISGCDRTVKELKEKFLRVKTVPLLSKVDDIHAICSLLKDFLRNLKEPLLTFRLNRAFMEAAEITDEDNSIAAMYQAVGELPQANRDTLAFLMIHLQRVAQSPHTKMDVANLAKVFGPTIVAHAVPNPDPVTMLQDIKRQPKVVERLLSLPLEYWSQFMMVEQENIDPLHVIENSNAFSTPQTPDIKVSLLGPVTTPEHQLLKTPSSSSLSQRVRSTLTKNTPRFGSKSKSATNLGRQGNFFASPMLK

inhibition, inactive:
CC1CCN(CC(O)COc2cccc(F)c2)CC1 (stereo unspecified) 2.16%, NC(=O)c1ccc(NC(=O)CN2CCN(C(=O)c3ccco3)CC2)cc1 13.6%, CSc1cccc(CN2CCCC(CNC(=O)c3ccco3)C2)c1 (stereo unspecified) 8.31%, Cc1c(NC(=O)Nc2ccc(Cl)c(Cl)c2)sc(=S)n1C -8.84%, N#C/C(=C\c1cccc(O)c1)C(=O)N1CCCCC1 11.3%, N#C/C(=C/c1cc(Cl)c(O)c(Cl)c1)C(=O)N1CCCCC1 10.9%, O=C(O)c1ccc(/C=C2\CCCc3c2nc2ccccc2c3C(=O)O)cc1 3.69%, O=C(O)c1c2c(nc3ccccc13)/C(=C/c1ccc(OC(F)F)cc1)CCC2 9.02%, CN(C)C(=O)CCc1ccc2c3c([nH]c2c1)[C@]1(C)[C@@H](C(=O)N2CCOCC2)C[C@H](CC(=O)NCc2cccc(C(F)(F)F)c2)C(=O)N1CC3 -2.92%, C/C(=N/NC(=O)c1cccc(Br)c1)C1CC2CCC1C2 (stereo unspecified) -6.86%, Cc1ccc(/C=C(/C#N)c2nc(CCN3C(=O)c4ccccc4C3=O)cs2)cc1 9.96%, COc1ccc(N2CCN(C(C)C(=O)N3CC(C)OC(C)C3)CC2)cc1 (stereo unspecified) 26.9%, CC(C(=O)NC(=O)NC1CCCCC1)N1CCN(C(c2ccccc2)c2ccccc2)CC1 (stereo unspecified) 4.85%, COc1ccc(N2CCN(C(C)C(=O)N3CCc4ccccc43)CC2)cc1 (stereo unspecified) 19.8%, CC(C(=O)NC1CCCC1)N1CCN(Cc2ccccc2)CC1 (stereo unspecified) 9.35%, CC(C(=O)NC(=O)NC1CCCCC1)N1CCN(c2ccccn2)CC1 (stereo unspecified) 4.4%, CCN1CCN(C(C(=O)NC2CCCCC2)c2ccc(Cl)cc2)CC1 (stereo unspecified) 2.93%, CN1CCN(C(=O)NC2CCCCC2)CC1 13%, CN1CCC(NC(=O)NC2CCCCC2)CC1 4.99%, C=CCN1C(=O)CS/C1=N\S(=O)(=O)c1ccc(Cl)cc1 -1.54%, CCOC(=O)c1c(C)n(C)c2ccc(OC)c([N+](=O)[O-])c12 8.57%, CCCOc1c(Br)cc(C(=O)NCC)cc1OC 13%, CSCCC(NS(=O)(=O)c1ccc2c(c1)oc(=O)n2C)C(=O)NCc1ccc(C)cc1 (stereo unspecified) 9.41%, CCCNC(=O)c1ccc(OC)cc1OC -1.98%, Cc1cccc(N=C2CCCC2C(=O)Nc2cccc(C)c2C)c1C (stereo unspecified) 5.77%, NC(=O)c1ccsc1NC(=O)COC(=O)c1cc(Cl)ccc1O 0.77%
